Bioassay records as filed in PubChem BioAssay.
KKLEB cytotox = reduces viability of KKLEB cystic fibrosis airway cells; KKLEB CF airway cells viability, ATPlite luminescence, overnight; stronger effect = lower value; cells stimulated with P. aeruginosa culture filtrate; activity change (cytotoxicity), % at 5 µM; actives 0.36% (n = 360,000); AID 602141;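 active = corrected activity change at or below -50% at 5 µM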
Peg3 promoter = reduces Peg3 promoter-driven luciferase expression in HeLa; HeLa PEG-Prom luciferase reporter, luminescence, overnight; inhibition, % at 20 µM; actives 1.7% (n = 360,000); AID 588405;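 active = inhibition of at least 50% at 20 µM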
TROY NFkB inh = blocks TROY-dependent signaling in reporter cells; Q293 LMP1-TROYcd NF-kB luciferase reporter, 4 h; inhibition, % at 10 µM; actives 0.98% (n = 360,000);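 active = compounds whose plate-normalised and pattern-corrected inhibition of the luciferase reporter signal at the single screening dose is 50% or more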
CF NFkB block = inhibitors of cystic fibrosis induced NF-kB; KKLEB NF-kB-GFP reporter, PAF-induced, GFP fluorescence overnight; inhibition, % at 5 µM; actives 0.86% (n = 360,000); AID 588850;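 active = at least 50% inhibition at 5 µM, scaled per plate between neutral and stimulator controls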;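 note: PAF is a Pseudomonas aeruginosa culture filtrate used as stimulus; plate controls were PAF-stimulated DMSO wells for no effect and unstimulated DMSO wells for full effect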
HIF-2a block = blocks HIF-2a reporter activity. AID 624352. 786-0 RCC cells HIF-2a reporter, luciferase luminescence, overnight. actives 0.72% (n = 360,000). inhibition, % at 18.8 µM;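 active = inhibition of the luminescence signal of 40% or more relative to plate controls, in a single-dose primary screen at 18.75 µM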
TWEAK-Fn14 inh = blocks TWEAK-Fn14 interaction in a reporter cell assay | TWEAK-stimulated Fn14 reporter cells, luciferase luminescence, 8 h | inhibition, % at 10 µM | actives 2% (n = 360,000); in the data active = inhibition above about 50%
Mdm2 MdmX conf = confirmation of inhibitors of human Mdm2/MdmX interaction, set 2. shares compounds with HIF-2a block. SaOS-2 split-luciferase Mdm2/MdmX complementation, luminescence. inhibition, % at 8 µM. actives 99% (n = 740);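 active = mean inhibition of the luminescence signal across two replicates at or above 26 percent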
HIF-2a inh conf = HIF-2a inhibition, single concentration confirmation. shares compounds with HIF-2a block. 786-0 RCC cells, HIF-2a luciferase reporter luminescence, overnight. inhibition, % at 18.8 µM. actives 56% (n = 1,800). AID 651580;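 active = mean inhibition across four replicates of at least 40 percent at the single tested concentration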
HIF-1a cs = counter-screen for HIF-2a inhibitors: HIF-1a inhibition in MiaPaCa-2 cells | MiaPaCa-2 HIF-1a luciferase reporter, desferoxamine, overnight | shares compounds with HIF-2a block | inhibition, % at 18.8 µM | actives 72% (n = 1,800);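 active = mean inhibition of the reporter signal across four replicates at the single tested dose of 50% or more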
* marks the source's active call; other numbers are inactive results; . = no result given. Sampled rows, rich in hits. Any-hit rate of the full collection: about 4%.

SMILES	KKLEB cytotox	Peg3 promoter	TROY NFkB inh	CF NFkB block	HIF-2a block	TWEAK-Fn14 inh	HIF-2a inh conf	HIF-1a cs	others
COc1cccc(C(c2nnnn2C2CCCCC2)N2CCC3(CC2)C(=O)NCN3c2ccccc2)c1OC (configuration not stated)	-12.5	31.3	16.9	13.6	-4.7	37.2	.	.
C[C@H]1CCC/C=C/C2C[C@H](O)CC2[C@H](O)/C=C/C(=O)O1 (some centres not stated)	-7.1	54.9*	-63.0	81.4*	68.1*	56.7*	.	.	Mdm2 MdmX conf=103.0*
CC1CCOC(=O)C=CC=CC(=O)OC2CC3OC4C5OC5(C)C(O)CC4(COC(=O)C1O)C2(C)C31CO1 (configuration not stated)	-9.0	98.5*	85.6*	90.3*	66.7*	103.2*	55.9*	103.1*
Cc1nc(C)c(C(=O)NN=Cc2ccc(N(CCCl)CCCl)cc2)s1	9.3	21.3	1.9	-7.0	7.4	8.6	.	.
O=C1NCN(c2ccccc2)C12CCN(C(c1cc3ccccc3o1)c1nnnn1Cc1ccccc1)CC2 (configuration not stated)	-24.1	36.3	-10.9	48.8	-5.4	34.7	.	.
CCCC[C@@H](C)C[C@@H](C)C(=O)N(C)[C@@H](CC(C)C)C(=O)N[C@H](C(=O)N(C)[C@H](C(=O)N1C[C@@H](O)C[C@H]1C(=O)N1C(=O)C=C[C@@H]1C)C(C)C)C(C)OC(C)=O (some centres not stated)	-88.3*	92.1*	-22.3	84.2*	53.2*	51.5*	.	.	Mdm2 MdmX conf=99.9*
Cc1nc2cc(-c3ccccc3)nn2c(C)c1CCC(=O)N1CCC2(CC1)OCCO2	-6.1	-40.6	-7.8	1.7	69.8*	5.2	80.8*	35.9
Fc1ccc(N2Cc3ccccc3-n3nncc3C2)cc1	-8.3	3.2	-9.6	-3.6	-4.3	17.0	.	.
CCOC(=O)[C@]12Cc3cc(Cl)ccc3[C@H]1N(C)C(=O)c1cc(OC)ccc12	.	.	27.0	.	28.3	5.7	.	.
Cc1ccc(-[n+]2c(Cc3nn(-c4ccccc4)c(C)[n+]3-c3ccc(C)cc3)nn(-c3ccccc3)c2C)cc1	13.0	-4.8	-1.4	-50.5	11.8	-5.4	.	.
CC1CCC/C=C/C2CC(O)CC2C(O)/C=C/C(=O)O1 (configuration not stated)	-60.4*	59.7*	-54.5	79.4*	45.9*	76.0*	33.7	77.7*	Mdm2 MdmX conf=103.0*
CC1=CC2OC3CC4OC(=O)C=CC=CC(C(C)O)OCC(O)C5(C)OC5C(=O)OCC2(CC1O)C4(C)C31CO1 (configuration not stated)	-47.9	101.7*	83.0*	95.8*	77.9*	98.6*	66.3*	105.7*
CC1CCC(C(C)C)C(OC(=O)Cn2c(COc3ccccc3)[n+](C)c3ccccc32)C1 (configuration not stated)	-72.5*	94.5*	43.9	73.6*	-10.4	46.5	.	.	Mdm2 MdmX conf=102.2*
CC[C@]12C=CCN3CCC4(c5cc(Br)c(OC)cc5N(C)C4[C@@](O)(C(=O)OC)[C@@H]1OC(C)=O)C32 (some centres not stated)	-17.8	12.3	0.1	15.7	40.5*	-1.7	-4.0	15.4
N#CC1c2ccccc2-n2nncc2CN1S(=O)(=O)c1ccccc1 (configuration not stated)	4.5	7.0	-8.2	8.5	5.5	-1.1	.	.
CCOC(=O)c1cc2ccccc2n1C1CCN(Cc2ccccc2)CC1	.	.	-12.8	.	0.7	-11.2	.	.
COC(=O)C1=C(c2ccc(OC(F)(F)F)cc2)C[C@@H]2CC[C@H]1N2C(=O)N1CCCCC1	-1.3	2.4	4.5	16.4	4.9	11.0	.	.
C[C@H]1CC[C@@H]2[C@@H](C)[C@H]3[C@H](C[C@H]4[C@@H]5CC=C6C[C@@H](O[C@@H]7O[C@H](CO)[C@H](O)[C@H](O[C@@H]8O[C@H](CO)[C@@H](O)[C@H](O)[C@H]8O)[C@H]7O[C@@H]7O[C@@H](C)[C@H](O)[C@@H](O)[C@H]7O)CC[C@]6(C)[C@H]5CC[C@]34C)N2C1	8.4	31.7	-7.8	-2.5	87.0*	4.3	30.7	67.5*
Cc1cc(N(CCCl)CCCl)ccc1C=NNC(=O)Cc1cc(=O)oc2cc(O)ccc12	0.3	30.9	16.1	-0.4	-8.9	2.6	.	.
